Reference: PubChem BioAssay AID1578 (Sanford-Burnham Center for Chemical Genomics, 2009)
In all, about 290,000 compounds went through this assay and about 3,000 (1%) were called active. Many of the other results were omitted from the sample, so actives are more common in it than they were. A number with no mark means an inactive call. Rule as the data show it: active = inhibition mostly above about 36% (no sharp cut-off); inactive = mostly below about 34%.

Test: NOD1 signaling inhibitors, primary screen, cell-based, luminescence, uHTS (AID 1578);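 also: HEK-293T reporter cells stimulated with the NOD1 agonist gamma-tri-DAP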
Conditions: NOD1-driven NF-kB luciferase reporter cells, at 4 µM, hits give high values

SMILES	inhibition
COc1ccc(C(CC(=O)c2ccc(C)cc2)C(C#N)C#N)cc1OC (stereo not given)	80.7% (active)
Nc1ccccc1C#Cc1ccccc1	-30.1%
O=C(CN1C(=O)CC(c2ccccc2)Sc2ccccc21)NCC1CCCO1 (stereo not given)	-33.1%
O=C(O)c1cccc(COc2ccc3c(c2)CCC3)c1	92.4% (active)
CC(C)NC(=O)c1ccc(COc2ccc(C(C)(C)C)cc2)o1	29.6% (active)
CN1CCc2c(sc(NC(=O)C3COc4ccccc4O3)c2C(N)=O)C1 (stereo not given)	-27.9%
CCC(=O)Nc1c2c(nn1-c1ccc(OC)cc1)CSC2	-5.8%
Clc1ccc(CSc2ncccn2)cc1	-34.4%
O=C1CSC(c2cn(-c3ccccc3)nc2-c2ccccc2)N1Cc1ccco1 (stereo not given)	51.6% (active)
CCN(CCO)Cc1cc(=O)oc2c(C)c(C)ccc12	8.5%
COc1ccc(NC2CCCN(C(=O)CCCN3CCCCC3=O)C2)cc1 (stereo not given)	19.3%
O=C(Nc1nnc(C(F)(F)F)s1)c1ccc(Br)s1	84% (active)
N#Cc1cc([N+](=O)[O-])ccc1NC(=O)COC(=O)CC1CCCC1	-12.2%
O=C(c1ccc(Cl)c(S(=O)(=O)N2CCCCC2)c1)N1CCCCC1	-30.5%
Nc1c(S(=O)(=O)O)cc(NC(=O)c2ccccc2)c2c1C(=O)c1ccccc1C2=O	11.8%
CCOC(=O)c1[nH]ncc1CN1CCCC(C(=O)c2ccc(OC)c(OC)c2)C1 (stereo not given)	111% (active)
Nc1nc(-c2ccc(F)cc2)cc(C(F)(F)F)n1	9.6%
Cc1oc(-c2ccccc2Cl)nc1CN1CCCCC1CO (stereo not given)	-13.9%
Cc1ccc(S(=O)(=O)c2nc(-c3ccccc3F)oc2N2CC(C)OC(C)C2)cc1 (stereo not given)	-20%
C[C@@H](CN=[N+]=[N-])CN1CC[C@H](C(C)(C)C)CCC1=O	-15.8%
CCOC(=O)c1ccc(N/N=C/c2cc(Br)cc([N+](=O)[O-])c2O)cc1	97.2% (active)
Cc1cc(C(=O)NCCc2ccccc2)c2cc(F)ccc2n1	1.9%
CCOC(=O)C(Cc1ccccc1)NC(=O)CNC(C)=O (stereo not given)	-11.4%
Cc1ccc(C)c(CN2CCC(CNC(=O)Nc3cccc(Cl)c3C)CC2)c1	2.1%

SMILES	inhibition
O=C(N/N=C\c1cccc([N+](=O)[O-])c1O)C1COc2ccccc2O1 (stereo not given)	-14.4%
CC1=CC(C)(C)Nc2ccc(OC(=O)c3ccco3)cc21	98.8% (active)
CCCCn1c(SCC(=O)N2CCC(C)CC2)nc2ccsc2c1=O	-16.2%
O=C(COC(=O)Cc1ccc(Br)cc1)NCc1ccc(F)cc1	48.2% (active)
O=C(CCCn1c(=S)[nH]c2cc3c(cc2c1=O)OCO3)N1CCN(c2ccccc2)CC1	-1%
O=C(COc1ccc2ccc(=O)oc2c1)Nc1cccnc1	-31.3%
COc1cccc(OCC(=O)Nc2ccncc2)c1	-11.4%
Nc1cc(N)nc(SCC(=O)Nc2ccccc2)n1	17.4%
O=C(O)CSc1ncnc2sc(-c3ccccc3)cc12	-16.7%
Cc1csc(CN(C)C(=O)CC2C(=O)NCCN2Cc2ccc(F)cc2Cl)n1 (stereo not given)	-11.4%
COC(=O)c1ccc(CC(=O)c2nc3ccccc3s2)cc1	-21.3%
CCOC(=O)c1c(NC(=O)CC)sc2c1CCN(Cc1ccccc1)C2	-21.7%
O=C(O)CCn1cc(/C=C/C(=O)c2ccc(Cl)cc2)c(-c2ccc(Br)cc2)n1	52.9%
Cc1nc(Cl)c(C(=O)NCc2ccccc2)c(C)c1Cl	-37.4%
O=[N+]([O-])c1cccc(-c2nc(-c3ccccc3)c(-c3cccs3)[nH]2)c1	-1.1%
CCC(C(=O)NC1CCCC1)N(C(=O)Cn1nnc(-c2ccc(OC)c(OC)c2)n1)c1cccc(O)c1 (stereo not given)	-30.7%
COC(=O)C(C(=O)OC)C(CC(=O)c1ccc(C)cc1)c1cc(OC)c(OC)c(OC)c1 (stereo not given)	-3.3%
Cc1ccccc1-c1nsc(SCC(=O)c2ccc(Cl)cc2)n1	-4.8%
N#CC(Cc1cccc(CC(C#N)(c2ccccc2)c2ccccc2)c1)(c1ccccc1)c1ccccc1	4.8%
Clc1cncc(Cl)c1N/N=C/c1ccncc1	75.3% (active)
CNc1ccccc1C(C)(C)c1cc(-c2cccc(Br)c2)no1	18.9%
CCOc1ccc(OCc2ccc(C(=O)NC(C)C)o2)cc1	-2.6%
Cc1cccc(C)c1N1CCN(c2nc(N(C)C)oc(=O)c2C#N)CC1	18.2%
CN1CCN(c2nc(-c3ccccc3)cc(C(F)(F)F)n2)CC1	-26.3%

SMILES	inhibition
CCOP(=O)(OCC)C(NC(C)=O)C(=O)c1ccccc1 (stereo not given)	-30.2%
COc1ccc(NC(=O)CNC(=O)c2c(C)nn(C)c2Cl)cc1	-25.4%
O=C(CCC(=O)OCC(=O)c1ccc(-c2ccccc2)cc1)Nc1cccc(Cl)c1	7.8%
C/C(=N\NC(=O)c1ccc2ccccc2c1)c1cccs1	-67.5%
NC(=O)N/N=C/c1c(O)ccc2oc3c(c12)CCCC3	-15.5%
O=C1CCC(C(=O)Nc2ccccc2)N1 (stereo not given)	-23%
CCOC(=O)CN1C(=O)S/C(=C/c2ccco2)C1=O	-37.3%
COC(=O)Cc1ccc(NC(=O)c2ccc(C)c(C)c2)cc1	-39.1%
COc1cc2c3nnc(-c4ccc(F)cc4)c-3cn(Cc3ccc(F)cc3)c2cc1OC	108% (active)
O=C(CCCN1C(=O)/C(=C\c2cccs2)SC1=S)Nc1cc([N+](=O)[O-])ccc1O	26.3%
O=c1c2cc(Br)ccc2nc(-c2ccccc2)n1O	6.1%
Cc1ccsc1C(=O)NNC(=O)C1CC=CCC1C(=O)O (stereo not given)	-25.2%
Cc1ccc(-c2nnc(OCc3cccnc3)c3ccccc23)cc1	-11.3%
CCOC(=O)CSc1nc(-c2ccccc2)nc2ccc(F)cc12	-21.7%
CCN(CC)C(=O)CSc1nc2ccccc2c(=O)n1OC(C)C	8%
O=C(Oc1cccc2cccnc12)c1cccc([N+](=O)[O-])c1	-8.5%
CNC(=O)COC(=O)c1ccc(OCC(=O)Nc2ccccc2OC)c(OC)c1	-18.6%
CCC(=O)c1ccc(SC(=O)N(C)C)cc1O	-4.8%
O=C(c1n[nH]c(=O)c2ccccc12)N1CCN(Cc2ccc3c(c2)OCO3)CC1	3.4%
COc1ccc(-c2[nH]ncc2CN2CCCC2c2nonc2C)c(F)c1 (stereo not given)	-55.4%
CCOc1ccc(N2C(=O)CC(/C=C3/N(C)c4ccccc4C3(C)C)C2=O)cc1 (stereo not given)	-9.6%
CCCCc1oc2ccccc2c1C(=O)c1cc(I)c(OCCN(CC)CC)c(I)c1	-7.6%
Cn1c(=O)n(/N=C/c2ccccc2)c2ccccc21	-23.6%
COc1cc(C2c3[nH]c4ccccc4c3C[C@@H]3C(=O)N(Cc4ccco4)CC(=O)N23)cc(OC)c1OC (stereo not given in full)	-4.3%

SMILES	inhibition
COP(=O)(OC)C(Nc1ccc([N+](=O)[O-])cc1)c1ccccc1 (stereo not given)	-11.2%
CNC(=O)c1ccccc1S(=O)c1ccccc1COC(C)=O (stereo not given)	-5.2%
NS(=O)(=O)c1ccc(CNC(=O)CSc2ccccc2)cc1	-19.9%
C=CCn1c(SCc2cc(=O)n3cc(C)ccc3n2)nnc1-c1ccc(F)cc1	-11.1%
CC(=O)c1cccc(CN2CCN(C3CCCCC3)C(CCO)C2)c1 (stereo not given)	-6.2%
CC(C)C1Nc2ccc(C(=O)NCc3ccco3)cc2NC1=O (stereo not given)	-8.3%
COc1ccc(C2C(C#N)=C(N)OC3=C2C(=O)CCC3)cc1Cn1nc(C)c([N+](=O)[O-])c1C (stereo not given)	-8.7%
COc1ccc(C(=O)N/N=C/c2ccc(OC)c(COc3ccc(F)cc3)c2)cc1	56.6% (active)
O=C(c1ccc(Oc2ccccc2)cc1)C1CCCN(C(=O)c2cnccn2)C1 (stereo not given)	-4.3%
COc1ccc(C2C(C#N)=C(N)N(c3cccnc3)C3=C2C(=O)CC(C)(C)C3)cc1OC (stereo not given)	63.5% (active)
O=C(COC(=O)COc1ccccc1Cl)Nc1ccccc1OC(F)F	-10.4%
O=c1nc(SCc2c(F)cccc2Cl)nc(-c2ccc(Cl)cc2)[nH]1	9.8%
O=Nc1c(O)n(Cc2ccccc2)c2ccccc12	9.5%
Cc1ccc(OCC(=O)NNC(=O)CSc2ncc(C#N)c(N)n2)cc1	-22.7%
CCN1CNC(=S)N(c2cccc(C)c2)C1	-5.8%
C=CCNC(=S)N1CCN(c2ccc([N+](=O)[O-])cc2)CC1	4.7%
CCOC(=O)Cc1csc(SC(C)C(=O)NCC(=O)Nc2ccc(F)c(F)c2F)n1 (stereo not given)	-36.3%
Fc1ccccc1CNc1ncnc2sccc12	25.2%
COc1ccc2nc(C)c(C(N)=O)cc2c1	5.9%
CCn1c(=O)c(C(=O)Nc2cnccn2)c(O)c2ccccc21	7.9%
COC(=O)c1ccc(Cl)c(NC(=O)c2ccc(-c3ccccc3)cc2)c1	6%
COC(=O)CS(=O)(=O)c1cc(Br)cc2c1N(C(C)=O)CC2	-37.1%
COc1ccc(C(=O)/C=C/c2cc(OC)c(O)c(OC)c2)c(F)c1	93.6% (active)
